Shown are actives, neighbours in structure and some others; about 1.8% of the full set was active somewhere.
APOBEC3G inh – inhibitors of human APOBEC3G DNA deaminase | Q9HC16 | recombinant A3G, ssDNA deamination FAM/TAMRA fluorescence | inhibition, % at 20 µM | 0.28% of 330,000 active;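 active means inhibition of at least 40% at 20 µM, with no more than 30% in the related APOBEC3A deaminase screen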
Target sequence (Q9HC16 whole entry, looked up): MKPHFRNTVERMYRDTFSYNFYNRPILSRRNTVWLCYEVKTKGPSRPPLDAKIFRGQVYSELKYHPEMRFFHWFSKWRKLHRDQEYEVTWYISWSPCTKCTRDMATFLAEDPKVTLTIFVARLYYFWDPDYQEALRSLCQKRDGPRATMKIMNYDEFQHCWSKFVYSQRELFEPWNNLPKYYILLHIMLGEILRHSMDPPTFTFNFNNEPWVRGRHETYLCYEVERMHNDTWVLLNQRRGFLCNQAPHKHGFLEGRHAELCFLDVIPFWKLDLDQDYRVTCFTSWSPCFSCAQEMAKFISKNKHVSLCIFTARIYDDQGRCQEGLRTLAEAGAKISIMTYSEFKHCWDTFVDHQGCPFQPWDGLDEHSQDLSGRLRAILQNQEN
VLA-4 inh – inhibition in a human VLA-4 binding assay; P13612; VLA-4 expressing cells, ligand binding flow cytometry; inhibition, % (about 7 µM as worked out from the volumes in the protocol); 0.2% of 330,000 active; AID 2557; in the data active means inhibition above about 50%
beta cell repl – MIN6 beta-cell proliferation induction. MIN6 cells proliferation, ATPlite luminescence, 48 h; cells starved in 0.2% serum; 100% = growth in 10% serum. proliferation, % at 10 µM. 0.29% of 330,000 active. AID 2380;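 active means compounds whose signal lies at least 3.5 SD above the mean of all wells on their plate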
NRP1-CendR mod – NRP-1/CendR interaction modulation | O14786 | FAM-RPARPAR peptide binding to NRP-1, fluorescence polarization | inhibition, % at 25 µM | 0.85% of 360,000 active;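 active means inhibition or corrected inhibition above about 18%, plus a signal ratio from 0.5 to 1.5, limit read from the data, passing the limit was not always enough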
A3A deaminase – inhibitors of human APOBEC3A DNA deaminase; recombinant A3A, FAM/TAMRA ssDNA deamination fluorescence; inhibition, % at 20 µM; P31941; 0.41% of 330,000 active;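 active means at least 40% inhibition at 20 µM here, with at most 30% in a related deaminase screen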
Target sequence (P31941 whole entry, looked up): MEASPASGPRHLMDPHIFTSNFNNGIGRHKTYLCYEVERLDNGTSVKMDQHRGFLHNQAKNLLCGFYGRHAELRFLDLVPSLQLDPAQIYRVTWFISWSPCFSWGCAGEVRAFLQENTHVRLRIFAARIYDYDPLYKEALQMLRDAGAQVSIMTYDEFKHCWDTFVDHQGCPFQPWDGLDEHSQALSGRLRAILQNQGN
Numbers stand for hits; - = inactive; . = not tested or not shown.

SMILES	APOBEC3G inh	VLA-4 inh	beta cell repl	NRP1-CendR mod	A3A deaminase
COc1ccc(Cc2nc3ccc(S(=O)(=O)N4CCOCC4)cc3[nH]2)cc1OC	-	-	-	-	-
CCN(CC(=O)NCc1cccs1)S(=O)(=O)c1ccc(C(C)C)cc1	-	-	-	31.6	-
Fc1ccc(-c2cc(C(F)(F)F)nc(NCc3cccs3)n2)cc1	-	-	-	30	-
Nc1cc(S(=O)(=O)c2ccc(N3CCCCC3)c(N)c2)ccc1N1CCCCC1	.	.	.	-	.
COC(=O)[C@H](CCSC)NC(=O)Nc1ccc(OC)c(Cl)c1	-	-	-	24	-
CCOCCCNC(=S)N1CCC(NC(=O)C23CC4CC(CC(C4)C2)C3)CC1	-	-	-	-	-
O=C1/C(=C/c2ccco2)Oc2c1ccc(O)c2CN1CCCCC1	-	-	-	-	-
CC(/C=C/c1ccccc1)=N\NC(=O)CCc1ccccc1	-	-	-	24	-
CC1CCN(c2nc(Cl)nc(Nc3ccc([N+](=O)[O-])cc3)n2)CC1	-	-	-	-	-
Cc1coc2c1c(C)cc1oc(=O)c(CC(=O)NCCC(=O)O)c(C)c12	-	-	-	20	-
O=C(CC1NC(=O)NC1=O)Nc1ccccc1 (centres undefined)	-	-	-	26.9	-
CC1=C(C(=O)N2CCCCCC2)CC(CC(=O)NCCN2CCOCC2)C(=O)N1Cc1ccccc1 (centres undefined)	.	.	.	29.1	.
CN1CCN(C(=O)c2ccc(COc3ccc(C(C)(C)C)cc3)o2)CC1	-	-	-	23.4	-
CCOC(=O)C1(Cc2ccccc2Cl)CCN(C(=O)CN2CCOC2=O)CC1	-	-	-	23	-
O=C(c1ccco1)N1CCN(C(=O)c2ccccc2OC(=O)C23CC4CC(CC(C4)C2)C3)CC1	.	.	.	20	.
CC(NS(=O)(=O)c1cn(C)c(=O)n(C)c1=O)c1ccccc1 (centres undefined)	-	-	-	26	-
Cc1ccccc1CC(=O)Nc1ccc2c(c1)c(=O)n(C)n2-c1cccs1	.	.	.	26.6	.
Cc1cc(NC(=O)COC(=O)C2CCN(S(=O)(=O)c3ccccc3)CC2)c([N+](=O)[O-])cc1C	-	-	-	23.3	-
CCCCN1CC[C@H]2C=CC[C@@H](C(=O)Nc3ccc(Cl)cc3Cl)[C@H]2C1=O	-	-	-	33.5	-
Cc1ccc(NC(=O)CCS(=O)(=O)c2cccc3nonc23)c(Br)c1	-	-	-	-	-
COc1ccccc1NS(=O)(=O)c1cc(NC(=O)c2cccnc2)ccc1N1CCCCC1	-	-	-	-	-
Cc1cc(C)n(/C(=C\N(C)C)C(=O)c2ccc(Cl)cc2)n1	-	-	-	-	-
COc1cc(CN(CC2CCCO2)C(=O)c2cccs2)cc(OC)c1OC (centres undefined)	-	-	-	26	-
COc1cccc(-c2cc(=O)c3cc(NC(=O)c4ccccc4)ccc3[nH]2)c1	-	-	-	-	-
COC(=O)COc1ccc2c(c1)O/C(=C\c1ccco1)C2=O	-	-	-	-	-
SMILES	APOBEC3G inh	VLA-4 inh	beta cell repl	NRP1-CendR mod	A3A deaminase
COC(=O)c1ccc2c(c1)c(-c1ccccc1)c(-c1ccccc1)n2C	-	.	.	32.1	-
Fc1ccc2[nH]c3c(Cl)ncnc3c2c1	-	-	-	-	-
COc1cc(CN(CC2CCCO2)C(=O)c2ccco2)cc(OC)c1OC (centres undefined)	-	-	-	-	-
O=C(CSc1nnc(CN2CCOCC2)n1-c1ccc(Cl)cc1)Nc1cc(Cl)ccc1O	-	-	-	20.7	-
CCC(C)(O)c1[nH]c2ccc(C(F)(F)F)cc2c1C (centres undefined)	-	-	-	-	-
O=C(Nc1cccc(S(=O)(=O)N2CCCCC2)c1)c1ccc([N+](=O)[O-])o1	-	-	-	35.9	-
O=C(c1ncn(Cc2ccccc2)c1C(=O)N1CCc2ccccc2C1)N1CCc2ccccc2C1	-	-	-	30	-
S=c1cn[nH]c2ccccc12	.	.	.	-	.
Cc1[nH]c(=O)c(C#N)c2c1CCCC2	-	-	-	-	-
O=C(Nc1ccccc1)C1CC(=O)N(Cc2ccccc2)C1 (centres undefined)	-	-	-	-	-
CCOC(=O)C[C@H]1c2cc(C(F)(F)F)ccc2S(=O)(=O)N1C(C)C	-	-	-	34	-
COc1cccc(NC(=O)CN(C)C(=O)c2cccc(NS(=O)(=O)c3ccccc3)c2)c1	-	-	-	30	-
NC(=O)NN=C1C2CCCC1C(c1ccccc1)NC2c1ccccc1 (centres undefined)	-	-	-	45	-
COc1ccc2[nH]c3c(c2c1)CCN1C(=O)C(CC(=O)NCCCn2ccnc2)C[C@H](C(=O)N2CCCCC2)[C@@]31C (some centres undefined)	-	.	.	-	-
CN1C(=S)SC(N(O)C(=O)Nc2cccc3ccccc23)C1(C)C (centres undefined)	-	-	-	31	-
CCN1C(=O)[C@@H]2[C@@H](c3ccc(-c4cc(C(C)=O)cs4)cc3)N3CCC[C@@]3(C(=O)OC)[C@@H]2C1=O	.	.	.	24	.
CCOC(=O)Cc1cnc(NC(=O)NC(C(=O)OCC)(c2ccccc2)C(F)(F)F)s1 (centres undefined)	-	-	-	37.4	-
O=C(Nc1ccccc1-c1nnn(CC(=O)N2CCc3ccccc3C2)n1)C1CCC1	-	-	-	27.8	-
CC1(c2nnc(-c3ccc(F)cc3)o2)CC(c2ccc(F)cc2)=NO1 (centres undefined)	-	-	-	24	-
COc1ccccc1NC(=O)Cn1c(=O)oc2ccccc21	-	-	-	-	-
Cc1cccc(-c2nnc(SCC(=O)c3ccc(O)cc3O)n2C)c1	-	-	-	-	-
Cc1c(NC(=O)CCC(=O)N2CCOCC2)c(=O)n(-c2ccccc2)n1C	-	-	-	-	-
COc1cccc(NC(=O)CN(C)C(=O)Cn2c(=O)oc3ccccc32)c1	-	-	-	-	-
Cn1c(COc2ccc(F)cc2)nc2ccccc21	-	-	-	23	-
O=C(COC(=O)c1cccc(Cl)c1Cl)NC1CCCC1	-	-	-	-	-
SMILES	APOBEC3G inh	VLA-4 inh	beta cell repl	NRP1-CendR mod	A3A deaminase
N#CCCN(C(=O)COC(=O)CCc1c[nH]c2ccccc12)c1ccccc1	-	-	-	-	-
CCCCCCSc1ccc([C@H]2N[C@@](Cc3ccccc3)(C(=O)OC)[C@H]3C(=O)N(C)C(=O)[C@@H]23)cc1OC	-	-	-	27.8	-
COc1ccc(NC(=O)CN(C)C(=O)c2ccc3c(c2)OCCO3)cc1	-	-	-	-	-
O=c1c2[nH]cnc2n(-c2cccc(F)c2)c(=O)n1Cc1ccccc1	-	-	-	-	-
CC1(C)CC(=O)C2=C(C1)OC(N)=C(C#N)C2c1ccccc1[N+](=O)[O-] (centres undefined)	-	-	-	36	-
CCC(c1nnc(SCC(=O)Nc2ccc(N3CCOCC3)cc2)n1Cc1ccccc1)N(C)C (centres undefined)	-	-	-	27	-
Cc1cccc(C(=O)OCCN2CCOCC2)c1	-	-	-	-	-
